Screening data from PubChem BioAssay.
Only some compounds are listed: those with a hit (about 7.3% of all), similar ones and a draw of the others.
FMDV inh: High Throughput Screening for Foot and Mouth Disease Virus Antivirals | FMDV antiviral cell-based qHTS | Potency, µM (series often up to 57.9 µM), inactives show at the highest dose activity change, negative = inhibition, usual class: inhibitors | 410,000 tested, 1.2% active | AID 1159524, 2015; calls by dose curve; tested in HEK293T cells; further: read-out not given here; potency means the concentration at half of the fitted maximal effect; nearly all actives have a fitted effect of over 45% in size
HCMV antiviral: qHTS Assay for inhibitors of the human cytomegalovirus (HCMV); HFF cells, HCMV-luciferase reporter, 72 h; active compounds read low; activity change, negative = inhibition, % at 57.5 µM; 410,000 tested, 4.5% active; in the data active means activity change below about -60%; inconclusive means no clear call, values can overlap the other calls; inactive means above about -39%
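Inhibition of viral replication was scored as loss of reporter luminescence in HFFs infected with HCMV-luciferase (MOI 1 PFU/cell) for 72 h; compounds tested at 2 doses, normalized to buffer and Salinomycin controls.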
Vaccinia Venus: qHTS for Stage-Specific Inhibitors of Vaccinia Orthopoxvirus: Venus Reporter Primary qHTS | Potency, µM (series often up to 36.5 µM), without a hit: at the top dose activity change, negative = inhibition, most hits filed as inhibitors | 330,000 tested, 0.46% active | Vaccinia virus Venus reporter expression, fluorescence; calls by dose curve; tested in A549 cells; further: potency means the concentration at half of the fitted maximal effect; nearly all actives have a fitted effect of over 30% in size
Vaccinia mCherry: qHTS for Stage-Specific Inhibitors of Vaccinia Orthopoxvirus: mCherry Reporter Primary qHTS. AID 720579, 2013. Vaccinia virus mCherry reporter infection, fluorescence. 310,000 tested, 0.63% active. Potency, µM (titrated, usually from 36.5 µM), for the others: at the top dose activity change, negative = inhibition, actives largely listed as inhibitors; calls by dose curve; tested in A549 cells; further: potency means the concentration at half of the fitted maximal effect; nearly all actives have a fitted effect of over 35% in size
HCV inh: qHTS Assay for Inhibitors of Hepatitis C Virus (HCV). Huh7.5.1 HCVcc-Cre infection, luciferase reporter, 44 h. Potency, µM (top dose mostly 41.8 µM), for the others: at the highest dose activity change, negative = inhibition, hits mostly inhibitors. 340,000 tested, 3.4% active; active means well fitted inhibition curve with a large enough effect; inconclusive means small, poorly fitted or top-dose-only effect, or another doubt; inactive means no such curve, though single readings can be large or run the other way; further: potency means the concentration at half of the fitted maximal effect
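Cells seeded at 1,000/well and cultured 4 h, then compounds added followed by HCVcc-Cre virus (~0.5 moi). After 44 h further culture, luciferase substrate was added, plates held 15 min at room temperature, and luminescence read for 15 sec.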
* marks the source's active call; other numbers are inactive results; i = inactive; ? = inconclusive; / = no result shown. On the % scale 0 is the no-effect control and ±100 the full control effect.

SMILES	FMDV inh	HCMV antiviral	Vaccinia Venus	Vaccinia mCherry	HCV inh
Cc1ccc(Cn2c(=N)n(CC(=O)c3ccccc3)c3ccccc32)cc1	-39.3%	-83.0*	/	/	10µM*
CC1=C(C(=O)Nc2ccc(C(=O)N3CCN(c4cccc(Cl)c4)CC3)cc2)SCCO1	-2.2%	4.7	/	/	-11.7%
O=C(NC1CCSc2ccccc21)c1cccc(OC(F)F)c1 (configuration not stated)	21.9%	?	-14.3%	-18.7%	-18.1%
O=C(ONC1=NCCCCC1)c1ccc(Cl)cc1	?	31.1	-4.6%	/	2.51µM*
C=CCN=c1scc(C)n1/N=C/c1ccc(O)c(O)c1	76.6%	-96.8*	3.7%	-0.4%	11.2µM*
Nc1ncnc2c1ncn2C1O[C@H](CO)[C@@H](O)[C@@H]1O (some centres not stated)	-0.2%	35.3	-14.9%	-21.8%	-26.6%
COc1ccccc1N1CCN(C(=O)c2c(C)oc3ncn(C)c(=O)c23)CC1	-0.6%	-2.9	5.1%	-18.1%	/
Cn1c(=O)[nH]c(=O)c2[nH]c(N(Cc3ccccc3)Cc3ccccc3)nc21	39.8µM*	74.7	?	/	-26.1%
CN(CC(=O)Nc1ccc(Cl)cc1)C(=O)C1CCCC1	17.7%	-13.1	-18.8%	-13.2%	7.3%
CC1CCN(c2ccc(-c3cccc(NS(=O)(=O)c4ccc(F)cc4F)c3)nn2)CC1	-6.9%	-99.8*	-15.2%	-16.9%	/
CCOc1ccc(C2C(C(N)=O)=C(C)Nc3nc(SCc4ccccc4)nn32)cc1 (configuration not stated)	0.7%	3.7	-1.9%	-3.6%	/
COc1cc(-c2nc3n(n2)C(c2ccc(F)cc2)C(C(N)=O)=C(C)N3)cc(OC)c1OC (configuration not stated)	-13.7%	3.4	3.8%	-8.3%	/
N#CSCC(=O)N1c2ccccc2CCc2ccccc21	?	-102.1*	?	-17.4%	?
O=C(CN1CCN(CC(=O)Nc2cccc(F)c2)CC1)Nc1ccc(-c2ccccc2)cc1	15.3%	-16.7	0.0%	-0.4%	-4.2%
Cc1cc(C)cc(-n2c(C)cc(/C=N/NC(=O)c3cccc([N+](=O)[O-])c3C)c2C)c1	?	-20.4	?	/	3.98µM*
Cc1ccc(/C([O-])=C(/C(=S)NCc2ccc3c(c2)OCO3)[n+]2ccc(N(C)C)cc2)c(C)c1	-13.0%	-70.1*	-25.0%	-7.8%	5.9%
CCOc1ccccc1CN1CCc2nc(N3CCN(c4ccccc4F)CC3)ncc2C1	28.2µM*	-64.1*	?	-27.6%	/
COc1ccc(Br)cc1C(=O)Nc1ccc(O)cc1	/	-5.7	-2.8%	-11.8%	3.98µM*
Cn1ncc(Cl)c1C(=O)NNC(=O)Nc1cccc2ccccc12	-3.3%	?	-1.5%	-29.0%	-8.4%
CCN(CC)S(=O)(=O)c1ccc(N2CCOCC2)c(NC(=O)c2ccc(F)cc2)c1	-1.2%	-15.5	-10.4%	-13.7%	-10.7%
CC(C)c1ccc(S(=O)(=O)N2CCN(C(C)C(=O)N3CCCC3)CC2)cc1 (configuration not stated)	-17.8%	-70.0*	-17.1%	-15.5%	18.7%
CC1CCCN(CCOc2ccc3ccccc3c2Br)C1 (configuration not stated)	6.6%	-82.9*	-22.5%	-22.7%	11.2µM*
CCOc1ccc(-c2cc(C(=O)Nc3ccc(C)c(NS(C)(=O)=O)c3)[nH]n2)c(C)c1	?	-91.1*	?	11.2µM*	/
CCc1nn2c(=O)cc(COC(=O)c3cccc(NC(=O)CCc4ccccc4)c3)nc2s1	-14.8%	6.0	-20.0%	-5.8%	/
CN(Cc1nc2ccccc2c(=O)[nH]1)C(=O)c1cccc(S(=O)(=O)N2CCc3ccccc32)c1	-13.3%	-67.2*	7.6%	?	3.2%
SMILES	FMDV inh	HCMV antiviral	Vaccinia Venus	Vaccinia mCherry	HCV inh
COC(=O)c1ccc(COc2ccc3c(c2)CCC3)o1	24.7%	116.3	-2.4%	i	1.3%
C=CCn1c(=S)[nH]c2cc(C(=O)Nc3ccc(F)cc3)ccc2c1=O	-23.2%	-15.3	-8.5%	-16.1%	?
CN(C)C1=NC[C@H](Cc2ccccc2)N1CCCC1CCCCC1	?	-3.0	-20.6%	?	3.98µM*
Cc1ccc(S(=O)(=O)N2[C@@H](c3ccccc3F)C(C(=O)O)=CC[C@H]2c2cccc(Cl)c2)cc1	16.2%	5.2	-1.2%	i	-3.6%
Cc1cc(C)c(NS(=O)(=O)c2cc(-c3cnc(C4CC4)o3)ccc2C)c(C)c1	11.2%	-13.1	-4.1%	-8.1%	/
Cc1cccc(N2CCN(C(=O)C(C)n3nc(C)n4c(cc5occc54)c3=O)CC2)c1C (configuration not stated)	?	7.0	-20.9%	-25.1%	10µM*
O=C(COC(=O)c1ccc(O)cc1O)NC1CCCCCC1	-3.0%	10.5	/	/	12.6µM*
CCOC(=O)C1(CCOC)CCN(Cc2ccc(COC)o2)CC1	-10.5%	0.7	-8.9%	i	-5.9%
COc1ccc(S(=O)(=O)c2c(O)c(C)cc(NS(=O)(=O)c3ccc(Cl)cc3)c2C(C)C)cc1	-15.7%	?	-7.1%	-5.1%	/
Cc1nc2nc(SCC(=O)Nc3cccc(Cl)c3)nn2c(C)c1Cc1ccccc1	?	?	-25.7%	-28.8%	/
O=c1[nH]c(SCc2nc3ccccc3c(=O)n2-c2ccccc2C(F)(F)F)nc2ccccc12	17.8µM*	?	-13.9%	-18.2%	-0.6%
Cc1ccc(-n2cnc3scc(-c4cccs4)c3c2=O)cc1	-17.8%	21.2	-22.9%	-14.5%	11.2µM*
O=C(COc1ccc(F)cc1)NC1CC(=O)N(c2ccc3c(c2)OCCO3)C1 (configuration not stated)	12.2%	-107.7*	-1.8%	-2.2%	/
Cc1cc(O)c(C(C)C)cc1C1(c2cc(C(C)C)c(O)cc2C)OC(=O)c2ccccc21	?	-102.6*	?	?	5.62µM*
CC12CC[C@H]3[C@@H](CCC4(O)C[C@H](O)CCC34/C=N/NC(=O)c3ccccc3Cl)C1(O)CCC2C1=CC(=O)OC1 (some centres not stated)	-22.0%	-31.6	/	/	7.7%
COc1ccccc1-c1ccc([C@@H]2C[C@H]3[C@H](CON3C)CN2CC2CCCCC2)cc1	/	-16.4	/	/	/
CC1(C(=O)NS(=O)(=O)c2cccc(F)c2)CCN1C(=O)CCC1CCCC1 (configuration not stated)	8.0%	20.8	1.2%	2.1%	/
Cc1cc(C)c2c(NC(=O)c3ccccc3)c(C(=O)Nc3ccc(F)cc3)sc2n1	-8.4%	3.6	-8.8%	-12.1%	/
COC(=O)c1ccc(C)c(NC(=O)c2ccc(CN3CCc4ccccc4C3)cc2)c1	?	-31.9	/	/	-16.5%
CN(CCc1ccccc1)C(=O)c1[nH]c(C(F)(F)F)nc1-c1ccccc1	-13.3%	-10.7	2.8%	i	/
Cc1ccccc1C(=O)Nc1ccc(C(=O)OCc2cc(=O)n3nc(C4CC4)sc3n2)cc1	12.6µM*	-81.0*	-24.4%	?	/
CC1(C2CCC3C4CCC5CC6(CCC5(C)C4C(=O)CC32C)OCCO6)OCCO1 (configuration not stated)	-24.3%	-99.1*	-23.5%	i	-0.6%
CCOC(=O)c1c(C)[nH]c(C(=O)OCC(=O)Nc2sccc2C(N)=O)c1C	15.8µM*	-68.3*	?	-16.0%	2.82µM*
